The source of these data is PubChem BioAssay.

The nature of experiment [1]: stimulators of insulin release from INS-1E, primary screen, cell-based, 5 mM glucose, NPC library (AID 1117329;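 active means compound raises insulin release from rat beta cells at 5 mM glucose, no numeric limit stated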). To be noted: rat INS-1E insulin secretion, at 10 µM, stronger effect = higher value.
Experiment [2] in a line: growth inhibition of GSK3B-pretreated HCT116 cells – cell-based, CellTiter-Glo, 0.2 to 20 µM (AID 1117336;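 active means compounds lowering colon cancer cell viability after pretreatment blocking the GSK3B kinase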). To be noted: HCT116 viability after GSK3B inhibitor, at 20 µM, stronger effect = higher value.
Experiment [3] is described as follows: inhibition of endothelial tube formation, primary screen, imaging, VEGF stimulated, CD31 staining, tube area, NPC library (AID 1117340;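 active means compound that reduces growth-factor-driven endothelial tube area in a mixed cell culture, no cutoff stated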). To be noted: VEGF-stimulated ADSC/ECFC co-culture, at 10 µM, stronger effect = higher value.
The nature of experiment [4]: glucagon-like peptide 1 release enhancers, primary assay, NCI-H716 cell line, NPC library (AID 1117341;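 active means compound raises GLP1 secretion from the human gut endocrine cells, with no numeric limit stated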). To be noted: NCI-H716 cells, at 10 µM, stronger effect = higher value.
Experiment [5] is described as follows: HCT116 colon cancer cell growth inhibition, primary screen, CellTiter-Glo luminescence, NPC library (AID 1117342;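 active means compounds that lower survival of HCT116 colon cancer cells in the luminescence readout, no numeric limit stated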). Conditions: at 20 µM (top of the series).
A short description of experiment [6]: CellTiter-Glo luminescent readout of SW480 viability loss, NPC library primary (AID 1117343;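 active means compounds that lower viability of the colon cancer cells in the luminescence readout, with no numeric limit stated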). To be noted: CellTiter-Glo luminescence; at 20 µM (top of the series).
Experiment [7] is described as follows: decreased DLD-1 cellular survival, CellTiter-Glo luminescent readout, NPC compound collection, primary HTS (AID 1117346;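 active means compounds that lower survival of DLD-1 colon cancer cells in the luminescence readout, no cutoff given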). To be noted: DLD-1 viability, CellTiter-Glo luminescence; at 20 µM (top of the series). For orientation: In ATP-based viability assays light output follows the ATP content of the culture.
The nature of experiment [8]: modulation of C. elegans fzo-1 (AID 1259413).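 Further: fzo-1 mutant C. elegans worms in liquid wells.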 To be noted: C. elegans fzo-1 modulator screen, mean read-out; stronger effect = higher value.
A short description of experiment [9]: differential killing of epithelial or mesenchymal cells, primary screen, imaging, PC-3E GFP, TEM4-18 mCherry, co-culture (AID 1345086;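 active means compounds killing one labelled cell type while sparing the other, by normalised counts and ratio limits, not self-fluorescent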;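 on all read-outs here: cells exposed to compound for 72 h before imaging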;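 on red/green cell ratio (normalised): normalised mesenchymal count divided by normalised epithelial count so high means epithelial killing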). To be noted: imaging cell counts, at 1 µM; for red/green cell ratio (normalised): actives lie on both sides, counts scaled to control wells, 1 = unselective.
Experiment [10] concerns Aerobactin synthetase IucA (Klebsiella pneumoniae). Nature of the experiment: IucA aerobactin synthetase inhibitors, biochemical, Tocris library, absorbance (AID 1345561).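 Further: 100% = enzyme without compound and 0% = no enzyme.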 Conditions: purified IucA enzyme assay, absorbance (OD) read-out; stronger effect = lower value;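 tested at 8 µM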.
Experiment [11] can be described thus: growth inhibition of DIPG glioma cells, dose response, cell-based, SU-DIPG-XVII, MIPE5.0, CellTiter-Glo, qHTS (AID 1347060; cut-off not given, nearly all actives have AC50 up to about 26 µM). Conditions: SU-DIPG-XVII viability, CellTiter-Glo ATP luminescence.
Experiment [12] is described as follows: growth inhibition of DIPG glioma cells, dose response, cell-based, SU-DIPG-XIII, MIPE4.0, CellTiter-Glo, qHTS (AID 1347061; cut-off not given, nearly all actives have AC50 up to about 37 µM;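 further: cells exposed to compound for 48 hours before readout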). Conditions: SU-DIPG-XIII viability, CellTiter-Glo ATP luminescence.
Experiment [13] is described as follows: growth inhibition of DIPG glioma cells, dose response, cell-based, JHH-DIPG-1, MIPE4.0, CellTiter-Glo, qHTS (AID 1347062; cut-off not given, nearly all actives have AC50 up to about 27 µM). To be noted: JHH-DIPG-1 viability, CellTiter-Glo ATP luminescence.
The nature of experiment [14]: growth inhibition of DIPG glioma cells, dose response, cell-based, SU-DIPG-IV, MIPE4.0, CellTiter-Glo, qHTS (AID 1347063; cut-off not given, nearly all actives have AC50 up to about 30 µM;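 further: compound exposure lasted 48 hours before the viability readout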). To be noted: SU-DIPG-IV viability, CellTiter-Glo ATP luminescence.
Experiment [15] in a line: growth inhibition of DIPG glioma cells, dose response, cell-based, SU-DIPG-XIII, MIPE5.0, CellTiter-Glo, qHTS (AID 1347064; cut-off not given, nearly all actives have AC50 up to about 23 µM). To be noted: SU-DIPG-XIII viability, CellTiter-Glo ATP luminescence.
Where [16] appears, read: measured here: epithelial PC-3E GFP cell survival.
[17] abbreviates: measured here: mesenchymal TEM4-18 mCherry cell survival.

The structures appear in SMILES notation. Several values for one entry are separate records, joined by “and”; a condition that tells them apart may be missing. Equal entries are not always repeated. Records with an inconclusive call do not appear. Activity calls are given as the source filed them. Unless noted, how the calls were made is not given here.

As a reminder, the remaining activity is the signal under treatment as a percentage of the control signal. For `Cc1cccc(C)c1OCC(C)N` (stereo unspecified), the insulin secretion stimulation in experiment [1] is 4.3% (inactive). The viability decrease in experiment [2] is 3.4% (inactive). The tube area decrease in [3] was -2% (inactive). Further, the GLP1 secretion stimulation in experiment [4] was -4.1% (inactive). For the same compound, in [5], the inhibition of viability is 5.27% (inactive). In addition, the viability decrease (inhibition) in experiment [6] was -7.7% (inactive); in [7] it was 4.3% (inactive). Further, in experiment [8], the mean signal was 227 (inactive). Moreover, in [9], the red/green cell ratio (normalised) is 1.08 (inactive). Also, the figures for the normalised cell number in [9] (setting [16]) and in experiment [9] (setting [17]) were 1.13 and 1.22, respectively. Also, the remaining activity in experiment [10] is 104% (inactive).
As to `CN1CCCCC1CCN1c2ccccc2Sc2ccc(S(C)=O)cc21` (stereo unspecified), the insulin secretion stimulation in experiment [1] was 15.2% (inactive). Further, the viability decrease in [2] was 51% (active). Moreover, the tube area decrease in experiment [3] was 16.9% (inactive). For the same compound, the GLP1 secretion stimulation in experiment [4] was 12.7% (inactive). In addition, the inhibition of viability in [5] is 36.7% (active). In addition, the viability decrease (inhibition) was 31.7% (inactive) in [6] and 9.3% (inactive) in experiment [7]. Moreover, the mean signal in experiment [8] was 243 (inactive). For the same compound, in experiment [9], the red/green cell ratio (normalised) is 1.05 (inactive). Further, the normalised cell number came out at 1.11 in experiment [9] (setting [16]) and 1.16 in experiment [9] (setting [17]).
Regarding `C[C@H]1COc2c(C3(N)CC3)c(F)cc3c(=O)c(C(=O)O)cn1c23`, in experiment [1], the insulin secretion stimulation is -0.9% (inactive). In [2], the viability decrease was -4.4% (inactive). Besides, in [3], the tube area decrease was 2.8% (inactive). The GLP1 secretion stimulation in experiment [4] was 4.2% (inactive). For the same compound, the inhibition of viability in experiment [5] was -19.1% (inactive). Also, the viability decrease (inhibition) in experiment [6] is 43.9% (inactive); in experiment [7] it was 24.9% (inactive). For the same compound, the mean signal in experiment [8] was 269 (inactive). In addition, the red/green cell ratio (normalised) in [9] was 1.3 (inactive) and 0.88 (inactive). Also, the normalised cell number was 0.98 and 1.07 in experiment [9] (setting [16]); 1.28 and 0.94 in experiment [9] (setting [17]).
Take `Nc1nc(N)nc(-c2cc(Cl)ccc2Cl)n1`: the insulin secretion stimulation in experiment [1] was 2% (inactive). The viability decrease in [2] was 20.3% (inactive). Besides, the tube area decrease in [3] is -11.3% (inactive). Further, the GLP1 secretion stimulation in experiment [4] was -1.2% (inactive). In addition, in experiment [5], the inhibition of viability is -27.9% (inactive). For the same compound, the viability decrease (inhibition) in experiment [6] was -12.5% (inactive); in experiment [7], -18.2% (inactive). For the same compound, the mean signal in [8] was 297 (inactive). Moreover, the red/green cell ratio (normalised) in experiment [9] was 1.01 (inactive). Further, the normalised cell number stood at 1.08 in experiment [9] (setting [16]) and 1.09 in [9] (setting [17]). The remaining activity in experiment [10] was 103% (inactive). Moreover, the call in [11], in experiment [12] and in experiment [13] was inactive.
For `O=C(NCCN1CCOCC1)c1ccc(Cl)cc1`, the insulin secretion stimulation in experiment [1] was -2.6% (inactive). Moreover, the viability decrease in [2] was -7.6% (inactive). Further, the tube area decrease in experiment [3] is 6% (inactive). Further, the GLP1 secretion stimulation in experiment [4] was 0.4% (inactive). Besides, the inhibition of viability in experiment [5] was -2.6% (inactive). The viability decrease (inhibition) in experiment [6] was 35.1% (inactive); in experiment [7], -7.9% (inactive). Also, the mean signal in experiment [8] is 247 (inactive). The red/green cell ratio (normalised) in [9] was 0.88 (inactive). In addition, the normalised cell number in [9] (setting [16]) stood at 0.89; in experiment [9] (setting [17]), 0.79.
Take `COC(=O)C1=C(C)NC(C)=C(C(=O)OC(C)C)C1c1cccc2nonc12` (stereo unspecified): in experiment [1], the insulin secretion stimulation is -0.7% (inactive). Besides, in experiment [2], the viability decrease is -4.5% (inactive). Further, the tube area decrease in experiment [3] is 13.7% (inactive). Further, the GLP1 secretion stimulation in [4] is -2.4% (inactive). In addition, the inhibition of viability in [5] is 48.4% (inactive). The viability decrease (inhibition) in [6] was 20.8% (inactive); in experiment [7], 11.2% (inactive). Besides, the mean signal in [8] was 273 (inactive). Also, the red/green cell ratio (normalised) in [9] is 1.19 (inactive). The normalised cell number stood at 0.87 in experiment [9] (setting [16]) and 1.04 in [9] (setting [17]). The remaining activity in [10] was 109% (inactive). Also, the result in experiment [13] and in experiment [14] was inactive.
As for `CCN1CCCC1CNC(=O)c1cc(S(=O)(=O)CC)c(N)cc1OC` (stereo unspecified), in experiment [1], the insulin secretion stimulation was 0% (inactive). For the same compound, in [2], the viability decrease was -1.8% (inactive). Besides, in experiment [3], the tube area decrease was -11.8% (inactive). In [4], the GLP1 secretion stimulation is -4.7% (inactive). The inhibition of viability in experiment [5] is -1.4% (inactive). In addition, the viability decrease (inhibition) is 1.7% (inactive) in [6] and -1.4% (inactive) in experiment [7]. Moreover, the mean signal in experiment [8] is 235 (inactive). The red/green cell ratio (normalised) in [9] was 1.01 (inactive). For the same compound, the normalised cell number amounted to 0.89 in experiment [9] (setting [16]) and 0.9 in [9] (setting [17]). Besides, the remaining activity in [10] is 104% (inactive). Also, the compound was classed as inactive in experiment [11], in [12], in experiment [13], in experiment [14] and in [15].
On to `O=C(NCCO[N+](=O)[O-])c1cccnc1`, for which the insulin secretion stimulation in [1] is 1.2% (inactive). For the same compound, in [2], the viability decrease was -0.2% (inactive). For the same compound, the tube area decrease in experiment [3] was -25.1% (inactive). In addition, in [4], the GLP1 secretion stimulation is -1.4% (inactive). In addition, the inhibition of viability in [5] was 6% (inactive). The viability decrease (inhibition) in experiment [6] was 0.2% (inactive); in [7], -3.2% (inactive). For the same compound, the mean signal in experiment [8] was 264 (inactive). The red/green cell ratio (normalised) in experiment [9] was 0.94 (inactive). Besides, the normalised cell number in [9] (setting [16]) was 1.18; in experiment [9] (setting [17]), 1.11. Further, in experiment [10], the remaining activity is 106% (inactive). Moreover, the compound was classed as inactive in experiment [11], in [12] and in experiment [14].
